Calls of active or inactive are those of the source. How the source made its calls: active means hit-call score of the fitted dose curve at least 0.9, where 1 is the maximum; inactive means score below 0.9.
Assays:
[1] = molecular target: Bile acid receptor (Homo sapiens) (UniProt Q96RI1); assay: ATG_IR1_CIS: Attagene CIS-FACTORIAL HepG2 Assay for human Nuclear Receptor Subfamily 1 Group H Member 4 (NR1H4), IR1 submotif (AID 2282946); details: IR1 reporter transcription, actives raise or lower the signal
How it was run: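 HepG2 cells transiently transfected with multiplexed cis-element reporter units read endogenous transcription factor activity. After 24 h compound exposure, reporter mRNA was quantified by RT-PCR, fluorescent labelling, HpaI digestion and capillary electrophoresis; bidirectional fitting versus DMSO baseline.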

[2] = ATG_GRE_CIS: Attagene CIS-FACTORIAL HepG2 Assay for human Glucocorticoid Response Elements (GRE) (AID 2282947); details: HepG2 GRE cis-reporter, Attagene multiplex mRNA; actives raise or lower the signal
How it was run: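 Multiplexed cis-reporter mRNA induction, HepG2, 24 h post-dose. RT-PCR, FAM-labelled, HpaI-digested amplicons by CE. Bidirectional fit vs DMSO.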

[3] = ATG_ISRE_CIS: Attagene CIS-FACTORIAL HepG2 Assay for human Interferon Regulatory Factor 1 (IRF1) binding to an Interferon-Stimulated Response Element (ISRE) (AID 2282948); details: HepG2 ISRE cis-reporter (Attagene), mRNA transcription readout; actives raise or lower the signal
How it was run: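 Read-out: fluorescent RT-PCR products resolved by capillary electrophoresis, reporting endogenous transcription factor activity via ISRE-driven reporter mRNA in transfected HepG2 cells dosed for 24 h; gain or loss fitted relative to DMSO.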

[4] = ATG_M_32_CIS: Attagene CIS-FACTORIAL HepG2 Assay for M32 Transcription Factor (Internal Marker) (AID 2282949); details: HepG2 Attagene cis-factorial M32 reporter, mRNA; actives raise or lower the signal;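 further: background control marker of the multiplexed CIS panel rather than a real target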
How it was run: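 Using DMSO as baseline, bidirectional curve fits were applied to reporter mRNA signals. These came from transiently transfected HepG2 cells exposed for 24 h, with RNA analysed by RT-PCR, FAM primer extension, HpaI digestion and CE.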

[5] = ATG_M_06_CIS: Attagene CIS-FACTORIAL HepG2 Assay for M06 Transcription Factor (Internal Marker) (AID 2282950); details: HepG2 Attagene CIS-FACTORIAL M06 internal marker reporter; actives raise or lower the signal
How it was run: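 One of many multiplexed endpoints: HepG2 reporter mRNA after 24 h dosing, detected by RT-PCR and capillary electrophoresis fluorescence; gain or loss of signal analysed against DMSO.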

[6] = molecular target: Hypoxia-inducible factor 1-alpha (Homo sapiens) (UniProt Q16665); assay: ATG_HIF1a_CIS: Attagene CIS-FACTORIAL HepG2 Assay for human Hypoxia Inducible Factor 1 (HIF1A) (AID 2282951); details: HepG2 Attagene cis-factorial HIF1a reporter transcription; actives raise or lower the signal
How it was run: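 Dosed 24 h, transfected HepG2 cells yielded total RNA whose reporter transcripts were RT-PCR-amplified and sized by capillary electrophoresis using fluorescent labelling; DMSO defined baseline, with gain and loss of signal both fitted.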

[7] = molecular target: Hepatocyte nuclear factor 6 (Homo sapiens) (UniProt Q9UBC0); assay: ATG_HNF6_CIS: Attagene CIS-FACTORIAL HepG2 Assay for human Hepatocyte Nuclear Factor 6 (HNF6) (AID 2282952); details: HepG2 Attagene cis-factorial HNF6 reporter transcription; actives raise or lower the signal
How it was run: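 Using cis-element reporters in HepG2 liver cells, the assay tracks endogenous factor-driven transcription 24 h post-dosing. Signal comes from 6-FAM-labelled, HpaI-digested RT-PCR fragments, with gain or loss scored against DMSO.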

[8] = molecular target: Heat shock factor protein 1 (Homo sapiens) (UniProt Q00613); assay: ATG_HSE_CIS: Attagene CIS-FACTORIAL HepG2 Assay for human Heat Shock Transcription Factor 1 (HSE) (AID 2282953); details: HepG2 HSE cis-reporter, Attagene RNA transcription; actives raise or lower the signal
How it was run: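 Using HepG2 with transfected cis-driven reporter constructs, compound effects on endogenous factor activity are scored as reporter mRNA change at 24 h. Detection: RT-PCR, HpaI digestion, capillary electrophoresis; bidirectional fitting to DMSO.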

[9] = ATG_MRE_CIS: Attagene CIS-FACTORIAL HepG2 Assay for human Metal Responsive Element (MRE) (AID 2282954); details: HepG2 MRE cis-reporter transcription, Attagene multiplex; actives raise or lower the signal
How it was run: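 Multiplexed cis-reporter assay in human HepG2 liver cells, 24 h incubation with test chemical. Reporter transcripts measured by RT-PCR and capillary electrophoresis; values from bidirectional curve fitting versus DMSO.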

[10] = ATG_PBREM_CIS: Attagene CIS-FACTORIAL HepG2 Assay for human Phenobarbital-responsive Enhancer Module (PBREM) (AID 2282955); details: HepG2 PBREM cis-reporter, Attagene multiplexed transcription; actives raise or lower the signal
How it was run: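 Transfected liver-derived HepG2 cells exposed 24 h; PBREM reporter transcript quantified via RT-PCR and capillary electrophoresis, with activity in either direction referenced to DMSO.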

[11] = molecular target: Paired box protein Pax-6 (Homo sapiens) (UniProt P26367); assay: ATG_Pax6_CIS: Attagene CIS-FACTORIAL HepG2 Assay for human Paired Box 6 (PAX6) (AID 2282956); details: HepG2 CIS-FACTORIAL PAX6 reporter transcription, RNA readout; actives raise or lower the signal
How it was run: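 Readout: reporter transcript fluorescence after RT-PCR and capillary electrophoresis. Cells: HepG2, transiently transfected with cis-regulated MRTUs. Exposure 24 h. Gain or loss of signal fitted bidirectionally relative to DMSO.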

[12] = ATG_PXRE_CIS: Attagene CIS-FACTORIAL HepG2 Assay for human Pregnane X Receptor Element (PXRE) (AID 2282957); details: HepG2 Attagene CIS-FACTORIAL PXRE reporter, mRNA; actives raise or lower the signal
How it was run: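 Using HepG2 transfected with multiple reporter transcription units, endogenous factor-driven transcription was scored as reporter mRNA after 24 h exposure.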

[13] = ATG_PPRE_CIS: Attagene CIS-FACTORIAL HepG2 Assay for human Peroxisome Proliferator-activated Response Element (PPRE) (AID 2282958); details: HepG2 PPRE cis-element reporter, Attagene transcription factor profiling; actives raise or lower the signal
How it was run: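 Measured endpoint: PPRE-controlled reporter mRNA, detected by RT-PCR and capillary electrophoresis fluorescence, from transiently transfected HepG2 cells 24 h after dosing. Curves fitted in both directions using DMSO baseline.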

[14] = ATG_RORE_CIS: Attagene CIS-FACTORIAL HepG2 Assay for human RAR-related Orphan Receptor Element (RORE) (AID 2282959); details: HepG2 Attagene cis-factorial RORE reporter, mRNA; actives raise or lower the signal
How it was run: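 Transiently transfected HepG2 reporter cells were treated 24 h. Reporter transcripts were detected by RT-PCR and capillary electrophoresis, with bidirectional fitting against DMSO.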

[15] = ATG_Sox_CIS: Attagene CIS-FACTORIAL HepG2 Assay for human SRY-box transcription factor (SOX) (AID 2282960); details: HepG2 Attagene cis-factorial SOX reporter, mRNA; actives raise or lower the signal
How it was run: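 Gain- or loss-of-signal endpoint, fitted bidirectionally with DMSO as negative control. Based on reporter mRNA from transfected HepG2 cells harvested 24 h post-treatment and quantified via RT-PCR and capillary electrophoresis.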

[16] = molecular target: Transcription factor Sp1 (Homo sapiens) (UniProt P08047); assay: ATG_Sp1_CIS: Attagene CIS-FACTORIAL HepG2 Assay for human Specificity Protein 1 (Sp1) (AID 2282961); details: HepG2 Sp1 cis-reporter transcription, actives raise or lower the signal
How it was run: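 Endpoint reflects endogenous Sp1 transcriptional activity, not an exogenous fusion protein: HepG2 cells with transfected cis-regulated reporters, 24 h dosing, RT-PCR/capillary electrophoresis mRNA read-out, DMSO-normalised bidirectional fit.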

[17] = ATG_SREBP_CIS: Attagene CIS-FACTORIAL HepG2 Assay for human Sterol Regulatory Element Binding (SREBP) (AID 2282962); details: HepG2 Attagene cis-factorial SREBP reporter, mRNA; actives raise or lower the signal
How it was run: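 Readout: fluorescent reporter-transcript peaks resolved by capillary electrophoresis after RT-PCR. Cells were human HepG2 carrying transfected cis-promoter reporter constructs, dosed for 24 h. Gain or loss of signal was fitted against DMSO controls.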

[18] = molecular target: Signal transducer and activator of transcription 3 (Homo sapiens) (UniProt P40763); assay: ATG_STAT3_CIS: Attagene CIS-FACTORIAL HepG2 Assay for human Signal Transducer and Activator of Transcription 3 (STAT3) (AID 2282963); details: HepG2, Attagene cis-factorial STAT3 reporter transcription; actives raise or lower the signal
How it was run: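 Cis-factorial format: endogenous transcription factors in HepG2 drive transfected reporter units. After 24 h treatment, reporter RNA was reverse-transcribed, amplified, FAM-labelled and HpaI-digested before CE analysis; activity scored in both directions against DMSO.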

[19] = ATG_TA_CIS: Attagene CIS-FACTORIAL HepG2 Assay for human TA Basal Promoter (AID 2282964); details: HepG2 Attagene CIS-factorial TA basal promoter reporter; actives raise or lower the signal
How it was run: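 Transient MRTU transfection of HepG2 preceded 24 h compound exposure. Reporter mRNA levels were then read by RT-PCR with capillary electrophoresis, and this background-control endpoint was fitted bidirectionally to DMSO.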

[20] = ATG_TCF_b_cat_CIS: Attagene CIS-FACTORIAL HepG2 Assay for human T-Cell-Factor with beta-catenin (TCF/b-cat) (AID 2282965); details: HepG2 TCF/beta-catenin cis-reporter transcription, actives raise or lower the signal
How it was run: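 Endogenous transcription factor activity is captured through cis-promoter reporter constructs transiently introduced into human HepG2 liver cells. Induced reporter mRNA is measured after 24 h and fitted bidirectionally relative to DMSO.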

Heat shock factor protein 1 (Homo sapiens), sequence (Q00613 whole entry, looked up): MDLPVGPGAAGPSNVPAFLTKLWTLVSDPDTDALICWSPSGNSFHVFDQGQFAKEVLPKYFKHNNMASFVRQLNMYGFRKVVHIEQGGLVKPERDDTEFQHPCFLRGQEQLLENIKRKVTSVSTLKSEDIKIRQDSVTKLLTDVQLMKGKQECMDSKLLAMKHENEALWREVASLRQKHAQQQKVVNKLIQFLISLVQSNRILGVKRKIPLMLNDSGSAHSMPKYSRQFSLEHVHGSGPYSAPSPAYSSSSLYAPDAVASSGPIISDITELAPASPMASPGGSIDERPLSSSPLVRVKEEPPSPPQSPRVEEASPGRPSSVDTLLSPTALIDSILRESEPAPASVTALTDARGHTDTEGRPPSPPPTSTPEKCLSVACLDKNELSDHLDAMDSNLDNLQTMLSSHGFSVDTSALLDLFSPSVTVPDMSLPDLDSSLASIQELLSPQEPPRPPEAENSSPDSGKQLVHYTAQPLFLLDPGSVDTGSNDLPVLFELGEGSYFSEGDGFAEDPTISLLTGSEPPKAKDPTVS
Transcription factor Sp1 (Homo sapiens), sequence (P08047 whole entry, looked up, the tested form may be a part): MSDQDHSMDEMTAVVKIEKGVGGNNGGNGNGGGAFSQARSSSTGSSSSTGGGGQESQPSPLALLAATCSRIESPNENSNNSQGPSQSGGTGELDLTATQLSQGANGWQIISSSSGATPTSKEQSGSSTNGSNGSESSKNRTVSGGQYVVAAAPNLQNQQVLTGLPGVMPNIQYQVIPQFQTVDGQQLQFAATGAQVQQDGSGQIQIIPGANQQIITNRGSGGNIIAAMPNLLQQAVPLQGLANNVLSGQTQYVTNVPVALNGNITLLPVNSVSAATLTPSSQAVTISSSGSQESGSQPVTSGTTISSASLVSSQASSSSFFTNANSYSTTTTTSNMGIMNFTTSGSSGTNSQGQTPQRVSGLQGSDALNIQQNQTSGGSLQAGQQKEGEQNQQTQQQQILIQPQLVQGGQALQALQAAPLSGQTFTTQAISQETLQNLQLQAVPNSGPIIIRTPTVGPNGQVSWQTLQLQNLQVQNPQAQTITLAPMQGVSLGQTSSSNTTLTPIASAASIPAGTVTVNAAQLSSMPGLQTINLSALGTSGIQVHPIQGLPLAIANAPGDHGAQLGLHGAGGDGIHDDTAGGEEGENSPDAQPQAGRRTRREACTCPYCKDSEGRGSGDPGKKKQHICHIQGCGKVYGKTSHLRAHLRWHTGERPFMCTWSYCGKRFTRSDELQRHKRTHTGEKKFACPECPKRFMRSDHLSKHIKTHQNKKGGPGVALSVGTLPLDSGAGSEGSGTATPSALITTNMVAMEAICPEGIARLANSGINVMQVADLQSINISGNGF
Signal transducer and activator of transcription 3 (Homo sapiens), sequence (P40763 whole entry, looked up): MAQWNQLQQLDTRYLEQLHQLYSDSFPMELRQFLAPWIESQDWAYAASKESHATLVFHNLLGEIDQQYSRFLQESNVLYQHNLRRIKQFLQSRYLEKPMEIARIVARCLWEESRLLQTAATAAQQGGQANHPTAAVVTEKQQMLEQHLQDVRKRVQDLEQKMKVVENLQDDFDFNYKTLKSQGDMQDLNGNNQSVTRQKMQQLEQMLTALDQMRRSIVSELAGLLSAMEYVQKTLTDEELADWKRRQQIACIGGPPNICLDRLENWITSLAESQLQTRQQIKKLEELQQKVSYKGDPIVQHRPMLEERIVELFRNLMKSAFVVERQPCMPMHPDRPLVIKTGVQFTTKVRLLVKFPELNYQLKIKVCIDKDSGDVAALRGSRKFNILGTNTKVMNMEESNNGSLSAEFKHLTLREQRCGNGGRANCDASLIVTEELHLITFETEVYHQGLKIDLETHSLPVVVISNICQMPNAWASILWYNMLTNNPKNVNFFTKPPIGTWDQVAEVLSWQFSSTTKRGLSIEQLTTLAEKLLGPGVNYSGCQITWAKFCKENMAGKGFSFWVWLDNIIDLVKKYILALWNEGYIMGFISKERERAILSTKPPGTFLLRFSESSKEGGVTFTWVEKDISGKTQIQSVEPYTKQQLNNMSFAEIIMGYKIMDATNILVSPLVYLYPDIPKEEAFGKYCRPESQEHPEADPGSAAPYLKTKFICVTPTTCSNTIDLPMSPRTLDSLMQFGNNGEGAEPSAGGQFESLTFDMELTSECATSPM
Hypoxia-inducible factor 1-alpha (Homo sapiens), sequence (Q16665 whole entry, looked up): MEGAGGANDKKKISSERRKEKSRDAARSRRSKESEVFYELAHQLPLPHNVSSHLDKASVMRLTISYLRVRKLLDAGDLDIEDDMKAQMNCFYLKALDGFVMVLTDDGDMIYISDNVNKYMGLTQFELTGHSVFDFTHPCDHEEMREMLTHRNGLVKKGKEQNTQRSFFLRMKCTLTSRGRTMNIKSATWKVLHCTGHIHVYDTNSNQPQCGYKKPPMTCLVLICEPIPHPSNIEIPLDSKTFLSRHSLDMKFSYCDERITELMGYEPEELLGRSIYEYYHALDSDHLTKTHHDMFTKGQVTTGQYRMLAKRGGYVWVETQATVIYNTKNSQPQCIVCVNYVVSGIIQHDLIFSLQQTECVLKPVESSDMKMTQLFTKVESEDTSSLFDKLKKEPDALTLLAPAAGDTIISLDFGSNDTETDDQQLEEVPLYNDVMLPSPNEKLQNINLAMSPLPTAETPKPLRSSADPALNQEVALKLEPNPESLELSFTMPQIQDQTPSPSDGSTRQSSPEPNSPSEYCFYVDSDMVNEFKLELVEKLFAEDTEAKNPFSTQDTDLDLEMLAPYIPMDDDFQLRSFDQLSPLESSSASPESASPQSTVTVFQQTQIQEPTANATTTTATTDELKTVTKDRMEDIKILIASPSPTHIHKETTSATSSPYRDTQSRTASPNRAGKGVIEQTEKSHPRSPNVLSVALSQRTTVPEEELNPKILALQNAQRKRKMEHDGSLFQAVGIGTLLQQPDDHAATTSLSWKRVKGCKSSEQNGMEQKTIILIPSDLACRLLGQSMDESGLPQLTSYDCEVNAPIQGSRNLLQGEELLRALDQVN
Paired box protein Pax-6 (Homo sapiens), sequence (P26367 whole entry, looked up): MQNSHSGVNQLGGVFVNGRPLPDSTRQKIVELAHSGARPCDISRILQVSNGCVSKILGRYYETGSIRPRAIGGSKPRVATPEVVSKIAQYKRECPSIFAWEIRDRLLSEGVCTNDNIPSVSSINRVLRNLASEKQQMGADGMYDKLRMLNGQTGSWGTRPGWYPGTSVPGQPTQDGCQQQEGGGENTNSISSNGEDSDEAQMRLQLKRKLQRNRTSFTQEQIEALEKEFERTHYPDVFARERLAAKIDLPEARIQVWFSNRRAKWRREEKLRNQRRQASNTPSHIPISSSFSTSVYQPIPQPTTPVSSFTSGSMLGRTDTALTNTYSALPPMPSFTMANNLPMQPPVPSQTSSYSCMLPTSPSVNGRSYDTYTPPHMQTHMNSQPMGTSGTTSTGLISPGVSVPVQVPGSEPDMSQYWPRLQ
Bile acid receptor (Homo sapiens), sequence (Q96RI1 whole entry, looked up): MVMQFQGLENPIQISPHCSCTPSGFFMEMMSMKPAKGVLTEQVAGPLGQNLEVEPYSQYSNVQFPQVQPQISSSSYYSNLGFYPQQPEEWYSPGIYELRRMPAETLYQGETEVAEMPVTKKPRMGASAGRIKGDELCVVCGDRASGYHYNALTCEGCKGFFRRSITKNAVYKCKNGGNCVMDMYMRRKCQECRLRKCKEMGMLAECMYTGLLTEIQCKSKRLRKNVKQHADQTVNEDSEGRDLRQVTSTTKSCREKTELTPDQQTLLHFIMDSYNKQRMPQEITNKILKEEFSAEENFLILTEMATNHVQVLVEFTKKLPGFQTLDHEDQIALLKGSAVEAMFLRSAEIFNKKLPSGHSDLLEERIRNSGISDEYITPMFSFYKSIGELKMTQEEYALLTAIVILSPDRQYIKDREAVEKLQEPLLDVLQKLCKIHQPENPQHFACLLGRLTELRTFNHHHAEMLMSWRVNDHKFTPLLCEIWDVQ
Hepatocyte nuclear factor 6 (Homo sapiens), sequence (Q9UBC0 whole entry, looked up, the tested form may be a part): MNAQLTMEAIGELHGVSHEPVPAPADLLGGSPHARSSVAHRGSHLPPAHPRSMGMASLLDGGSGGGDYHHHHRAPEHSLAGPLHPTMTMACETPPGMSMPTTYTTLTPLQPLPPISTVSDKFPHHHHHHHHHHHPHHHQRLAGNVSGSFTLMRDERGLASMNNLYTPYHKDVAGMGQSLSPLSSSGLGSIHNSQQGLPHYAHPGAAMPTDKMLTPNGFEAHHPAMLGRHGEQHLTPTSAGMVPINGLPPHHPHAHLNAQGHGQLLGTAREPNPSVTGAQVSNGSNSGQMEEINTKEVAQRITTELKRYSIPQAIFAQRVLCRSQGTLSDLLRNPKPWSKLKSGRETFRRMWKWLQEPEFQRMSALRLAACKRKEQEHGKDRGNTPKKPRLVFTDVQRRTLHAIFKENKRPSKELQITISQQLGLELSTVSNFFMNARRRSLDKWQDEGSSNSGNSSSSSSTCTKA

N#Cc1ccccc1
outcome [1]: inactive | outcome [2]: inactive | outcome [3]: inactive | outcome [4]: inactive | outcome [5]: inactive | outcome [6]: inactive | outcome [7]: inactive | outcome [8]: inactive | outcome [9]: inactive | outcome [10]: inactive | outcome [11]: inactive | outcome [12]: inactive | outcome [13]: inactive | outcome [14]: inactive | outcome [15]: inactive | outcome [16]: inactive | outcome [17]: inactive | outcome [18]: inactive | outcome [19]: inactive | outcome [20]: inactive

c1ccc2c(c1)c1cccc3ccc4cccc2c4c31
outcome [1]: inactive | outcome [2]: inactive | outcome [3]: inactive | outcome [4]: inactive | outcome [5]: inactive | outcome [6]: inactive | outcome [7]: inactive | outcome [8]: inactive | outcome [9]: inactive | outcome [10]: inactive | outcome [11]: inactive | outcome [12]: inactive | outcome [14]: inactive | outcome [15]: inactive | outcome [16]: inactive | outcome [17]: inactive | outcome [18]: inactive | outcome [19]: inactive | outcome [20]: inactive

CC1CCC2CC1C2(C)C (centres undefined)
outcome [1]: inactive | outcome [2]: inactive | outcome [3]: inactive | outcome [4]: inactive | outcome [5]: inactive | outcome [6]: inactive | outcome [7]: inactive | outcome [8]: inactive | outcome [9]: inactive | outcome [10]: inactive | outcome [11]: inactive | outcome [12]: inactive | outcome [14]: inactive | outcome [15]: inactive | outcome [16]: inactive | outcome [17]: inactive | outcome [18]: inactive | outcome [19]: inactive | outcome [20]: inactive

Nc1ccc(F)c([N+](=O)[O-])c1
outcome [1]: inactive | outcome [2]: inactive | outcome [3]: inactive | outcome [4]: inactive | outcome [5]: inactive | outcome [6]: inactive | outcome [7]: inactive | outcome [8]: inactive | outcome [9]: inactive | outcome [10]: inactive | outcome [11]: inactive | outcome [12]: inactive | outcome [13]: inactive | outcome [14]: inactive | outcome [15]: inactive | outcome [16]: inactive | outcome [17]: inactive | outcome [18]: inactive | outcome [20]: inactive

CC(C)(C#N)c1cc(Cn2cncn2)cc(C(C)(C)C#N)c1
outcome [1]: inactive | outcome [2]: inactive | outcome [3]: inactive | outcome [4]: inactive | outcome [5]: inactive | outcome [6]: inactive | outcome [7]: inactive | outcome [8]: inactive | outcome [9]: inactive | outcome [10]: inactive | outcome [11]: inactive | AC50 [12]: 14.8 µM (active) | outcome [14]: inactive | outcome [15]: inactive | outcome [16]: inactive | outcome [17]: inactive | outcome [19]: inactive | outcome [20]: inactive

Cc1ncc([N+](=O)[O-])n1C
outcome [1]: inactive | outcome [2]: inactive | outcome [3]: inactive | outcome [4]: inactive | outcome [5]: inactive | outcome [6]: inactive | outcome [7]: inactive | outcome [9]: inactive | outcome [10]: inactive | outcome [11]: inactive | AC50 [12]: 53.2 µM (active) | outcome [15]: inactive | outcome [16]: inactive | outcome [17]: inactive | outcome [18]: inactive | outcome [19]: inactive | outcome [20]: inactive

CC(C#N)(CCC(=O)O)N=NC(C)(C#N)CCC(=O)O (centres undefined)
outcome [1]: inactive | outcome [2]: inactive | outcome [3]: inactive | outcome [4]: inactive | outcome [5]: inactive | outcome [6]: inactive | outcome [7]: inactive | outcome [8]: inactive | outcome [9]: inactive | outcome [10]: inactive | outcome [11]: inactive | outcome [14]: inactive | outcome [15]: inactive | outcome [16]: inactive | outcome [17]: inactive | outcome [18]: inactive | outcome [20]: inactive

— PubChem BioAssay (EPA / NIEHS)
